Consider 20 compounds from PubChem BioAssay (Tox21).

Values joined by “and” are separate entries in the source; they are usually repeats but may differ in a detail not shown here. Equal entries are not always repeated. Records with an inconclusive call do not appear. Where a call stands in place of a potency, no number is given. Active and inactive are the calls of the source. Calls come from the whole dose curve.
Potency is the fitted concentration of half-maximal effect.

Sequence of Acetylcholinesterase (Homo sapiens) (P22303 whole entry, looked up): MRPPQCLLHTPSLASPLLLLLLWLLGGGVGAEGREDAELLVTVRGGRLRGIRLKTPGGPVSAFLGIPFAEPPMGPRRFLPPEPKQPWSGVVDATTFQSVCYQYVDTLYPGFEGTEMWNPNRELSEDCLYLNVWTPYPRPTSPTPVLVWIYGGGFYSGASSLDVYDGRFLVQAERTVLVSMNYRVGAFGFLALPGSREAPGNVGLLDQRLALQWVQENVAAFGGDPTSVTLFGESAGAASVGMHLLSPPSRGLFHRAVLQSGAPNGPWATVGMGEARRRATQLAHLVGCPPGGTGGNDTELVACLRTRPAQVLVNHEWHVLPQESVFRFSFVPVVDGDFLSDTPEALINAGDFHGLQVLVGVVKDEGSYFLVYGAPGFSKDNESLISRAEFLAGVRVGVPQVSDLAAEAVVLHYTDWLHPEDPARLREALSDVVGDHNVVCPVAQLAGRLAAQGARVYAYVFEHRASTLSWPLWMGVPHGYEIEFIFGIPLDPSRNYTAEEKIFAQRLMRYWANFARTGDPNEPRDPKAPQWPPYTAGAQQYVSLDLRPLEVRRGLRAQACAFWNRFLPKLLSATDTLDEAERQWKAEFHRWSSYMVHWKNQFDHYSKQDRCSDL

This assay concerns the target Acetylcholinesterase (Homo sapiens) (UniProt P22303). Put plainly: Acetylcholinesterase (AChE) small molecule antagonists: fluorescence cell-based qHTS assay (AID 1347398). Note: nearly all actives have a fitted effect of over 50% in size. The note with it: SH-SY5Y cells; Potency: AChE activity; series mostly up to 115 µM. The essentials:
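Endogenous acetylcholinesterase of SH-SY5Y neuroblastoma cells is measured in situ. After overnight attachment and 30 min compound exposure, cells receive acetylthiocholine and Thiolite Green; fluorescence is read after 40 min at room temperature.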
In general terms: Quantitative high-throughput screening tests each substance at several concentrations.
With `CN1C(=O)CCS(=O)(=O)C1c1ccc(Cl)cc1` (stereo not given), the Potency entry is “inactive”.
To `CNc1cnn(-c2cccc(C(F)(F)F)c2)c(=O)c1Cl` belongs “inactive”; to `CC(C)c1cccc(C(C)C)c1O`, “inactive”.
The same measure for `Cc1cccc(N)c1C`: “inactive”; for `CCOc1ccc(N)cc1`: “inactive”; for `O=[N+]([O-])c1ccc(Cl)c(Cl)c1`: “inactive”.
To `OCC(O)CCl` (stereo not given) belongs “inactive”; to `FC(F)(F)c1ccc(Cl)cc1`, “inactive”.
For the compound `COc1nc(NC(C)C)nc(NC(C)C)n1`, the Potency entry is “inactive”.
On to `CCCCC(CC)C(=O)Cl` (stereo not given), for which the Potency result was “inactive”.
To `CCOP(=S)(OCC)Oc1ccc([N+](=O)[O-])cc1` belongs 71.9 µM (active) and 15.5 µM (active).
The same measure for `Nc1ncc([N+](=O)[O-])s1`: “inactive”; for `CC12CC1(C)C(=O)N(c1cc(Cl)cc(Cl)c1)C2=O` (stereo not given): “inactive”.
As to `Sc1ccccc1`, the Potency entry was “inactive”.
The same measure for `Cc1ccc(O)c(C)c1`: “inactive”.
To `CC(C)CCCCCCOC(=O)c1ccccc1C(=O)OCCCCCCC(C)C` belongs “inactive”; to `O=[N+]([O-])c1ccc(Cl)cc1`, “inactive”.
To `Cl[C@H]1OCCO[C@@H]1Cl` belongs “inactive”; to `ClC(Cl)c1ccccc1`, “inactive”.
As to `CSc1nnc(C(C)(C)C)c(=O)n1N`, the Potency result was “inactive”.
